The text below walks through data of PubChem BioAssay (NCI).

Each structure is given as a SMILES string. About 83,000 compounds went through this panel and 20% of them were active in at least one assay; those are over-represented in the sample as a whole.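 Cells were grown in 96-well plates and exposed to the test compound at a single concentration for 48 hours; results are reported as percent growth, with values below 10 considered active.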 A number with no mark means an inactive call. Activity calls are given as the source filed them.

In the assay the test system is HL-60(TB) leukemia. The assay is described as follows: NCI-60 one-dose screen, 48 h (100 = growth as untreated, 0 = no growth, -100 = all killed). Particulars: 10 µM unless noted.
`Clc1cccc(Cc2cn3cc(-c4ccccc4)nc3s2)c1`: the growth was 66.1%. As for `S=c1nc(-c2ccccc2)oc(=NC2CCCCC2)n1C1CCCCC1`, the figure is -36.5% (active); as for `COc1cccc(-c2nnc(COc3ccc(-c4nc5ccccc5[nH]4)cc3OC)o2)c1`, 103%. As for `C/C(=N\Nc1cccc(Cl)n1)c1ccccn1`, the figure is -9.92% (active); as for `Cc1ccc(Cl)cc1NC(=O)c1sc2nc3c(cc2c1N)C(=O)CCC3`, 82.2%; as for `CN1C(=O)N(C)C2C1NN=c1s/c(=C\c3ccc(F)cc3)c(=O)n12` (stereo not given), -22.4% (active).

In the case of `Cc1onc(-c2c(F)cccc2Cl)c1-c1ncc(-c2ccc(Br)cc2)o1`, the growth is 37.5%. As for `CCC(C)NCc1ccccc1` (stereo not given), the figure is 94.6%; as for `NCCCNc1nc2ccccc2c2c(=O)c3cc(F)ccc3sc12`, -28.1% (active); as for `COc1cnc2c(c1)C(=O)c1c-2n(CCCNC2=NCCS2)c(=O)c2cc([N+](=O)[O-])ccc12`, -58.7% (active). For `O=C(Cn1nnc2ccccc21)N/N=C/c1ccccc1F`, the growth is 107%.

`O=[P@@]1(c2ccccc2)O[C@H](COCc2ccccc2)[C@@H](OCc2ccccc2)[C@H](OCc2ccccc2)[C@H]1O`: the growth is 98.5%. The figure for `Cc1nc(Nc2cccnc2)sc1C(=O)/C=C/c1ccc(F)cc1` is 12.6%.

Take `COc1cc(-c2nc3occn3c2-c2ccnc(NCCCNS(=O)(=O)c3ccccc3)n2)ccc1F`: the growth was 39.6%. The figure for `Nc1c(C(=O)Nc2cccc3ccncc23)sc2nc3c(cc12)C(=O)CCC3` is 14.7%. As for `C#C[C@@]1(O)[C@@H](CO)O[C@@H](n2cc(I)c3c(N)ncnc32)[C@@H]1O`, the figure is -56.6% (active); as for `N=C(N)c1ccc(-c2ccc(-c3cccs3)o2)cc1`, -28.5% (active).

With `CN(C)C(=O)OCc1ccc2c(Cl)cc(Cl)c(O)c2n1`, the growth was 18.8%. As for `Cc1ccc(-n2nnnc2N)c(C)c1`, the figure is 117%; as for `COc1ccc(/C=C2\COc3ccc(O)cc3C2=O)cc1`, -33.1% (active).

As for `COc1ccc(-c2ncc(-c3ccccc3)[nH]2)cc1OC`, the growth was -30.2% (active).

Consider `Oc1c(I)cc(I)cc1CNCc1ccccn1`, for which the growth was 20.2%.

As to `CN1C(=O)CNC(=O)[C@H](NC(=O)c2nc3ccccc3cc2O)CSSC[C@H]1C(=O)NCCc1nc2ccccc2cc1O`, the growth is -36.8% (active). Consider `O=C(c1nc2ccccc2[nH]1)C1C(c2cccc([N+](=O)[O-])c2)C2CC3CCCCC3N2[C@@]12C(=O)Nc1cc(Cl)ccc12` (stereo not given in full), for which the growth is 4.05% (active). The figure for `COCCOCCCl` is 110%; for `C[N+](C)(C)c1ncnc2[n-]cnc12` it is 103%; for `CC(=O)OC1CC2C(C)(C)CCC[C@]2(C)C2=C1C(O)=C(C(C)C)C(=O)C2=O` (stereo not given in full) it is 3.12% (active). With `Nc1nc(-c2ccc(F)cc2)cc(-c2cnn(-c3ccccc3)n2)n1`, the growth was 101%. As for `N#CC[C@H](C1CCCC1)n1cc(-c2ncnc3[nH]ccc23)cn1`, the figure is 97.7%; as for `Cc1cccc(OCC(O)CN2CCN(c3ccc(Cl)cc3)CC2)c1` (stereo not given), 97.9%; as for `Clc1ccc([I+]c2ccc(Cl)cc2Cl)c(Cl)c1`, -38.3% (active).

`Nc1ccc(Sc2ccc([N+](=O)[O-])c3nonc23)cc1`: the growth is 42.8%.

As to `CC(C)C(=O)Nc1ncc(C(=O)NCCN(Cc2ccccc2)C(=O)c2ccc(S(=O)(=O)Nc3ccccc3)cc2)s1`, the growth is 107%. As for `CN(N)c1nc2sc3c(c2c(=O)[nH]1)CCCC3`, the figure is 102%. As for `CC1(C)[C@@H](O[C@@H]2OC[C@@H](O[C@@H]3O[C@H](CO)[C@@H](O)[C@H](O)[C@H]3O[C@@H]3OC[C@@H](O)[C@H](O)[C@H]3O)[C@H](O)[C@H]2O[C@@H]2O[C@H](CO)[C@@H](O)[C@H](O)[C@H]2O)CC[C@]2(C)[C@H]3CC[C@]45OC[C@@]6(CC[C@](C)(C=O)C[C@H]64)[C@H](O)C[C@@]5(C)[C@]3(C)CC[C@@H]12`, the figure is -58.6% (active); as for `CC1(C)CC[C@]2(C(=O)OC(=O)[C@]34CCC(C)(C)C[C@@H]3C3=CC[C@@H]5[C@@]6(C)CCC(=O)C(C)(C)[C@@H]6CC[C@@]5(C)[C@]3(C)CC4)CC[C@]3(C)C(=CC[C@@H]4[C@@]5(C)CCC(=O)C(C)(C)[C@@H]5CC[C@]43C)[C@H]2C1`, 6.37% [100 µM] (active); as for `COc1ccc(C(=O)c2sc3nc4c(cc3c2N)CCCC4)cc1OC`, 11.4%. As for `CCN(CC)C(=S)SCCO`, the figure is 102%.

With `O=C(Nc1ncc(Cc2cc(C(F)(F)F)ccc2Cl)s1)C(=S)N1CCOCC1`, the growth was 98.1%. As for `Cn1c(N)c(N=Nc2ccc(S(=O)(=O)Nc3nccs3)cc2)c(=O)n(C)c1=O`, the growth was 94.6%.
